# High-throughput results deposited in PubChem BioAssay by Broad Institute.
# HIF act: HIF pathway transcriptional activators, primary screen, cell-based, U2OS HRE-luciferase, luminescence; U2OS HRE-luciferase reporter; normalized: DMSO 0%, desferrioxamine 100%; activation, % at 7.5 µM (by protocol); 300,000 tested, 0.32% active;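 active = mean activation of at least 10% of the iron chelator positive control signal, with at least half of replicates also reaching 10%; inconclusive = mean and replicate majority disagree about reaching 10%; inactive = mean and most replicates under 10%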
# AI-2 QS mod: Vibrio harveyi AI-2 quorum sensing modulators, primary screen, JMH597 strain, luminescence/OD600 ratio. Vibrio harveyi JMH597 AI-2 luminescence/OD600 ratio, 9 h; active compounds read low; strain lacks LuxN and CqsS sensors; 0 = neutral-control median. activity change, % at 7.5 µM. 300,000 tested, 0.4% active. AID 2094, 2009; in the data active = activity change below about -75%, passing the limit was not always enough; inconclusive = no clear call, values can overlap the other calls;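 note: luminescence divided by OD600 gain over 9 h not by final OD600 alone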
# ALR H2O2 inh: inhibitors of human ALR sulfhydryl oxidase, primary screen, biochemical, H2O2 detection, HRP-luminol luminescence, single point; 290,000 tested, 3.8% active; inhibition, % (no concentration beside the values); AID 485317, 2010; purified ALR, DTT oxidation; FAD-linked sulfhydryl oxidase ALR (Homo sapiens), P55789;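 active = mean replicate inhibition above about 79%, with every replicate also reaching it, limit read from the data; inconclusive = only one of the two criteria met; inactive = mean below limit and not every replicate reaching it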
# Target sequence (P55789 whole entry, looked up): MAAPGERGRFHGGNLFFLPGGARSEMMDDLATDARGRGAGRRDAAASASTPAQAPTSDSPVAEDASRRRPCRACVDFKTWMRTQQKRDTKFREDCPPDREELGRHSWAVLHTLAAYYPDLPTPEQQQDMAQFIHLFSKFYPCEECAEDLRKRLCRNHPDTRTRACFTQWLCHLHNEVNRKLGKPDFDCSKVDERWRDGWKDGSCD
# Mot1-301 SUMO: yeast Mot1-301 growth rescue at high temperature, primary screen, SUMOylation pathway inhibitor project, S. cerevisiae, ATP luminescence, 38.5C | 320,000 tested, 1% active | S. cerevisiae Mot1-301 growth rescue; percent above DMSO median, 100 means doubled | growth rescue, % at 18.8 µM;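 active = every valid replicate shows activation above 250% relative to neutral control wells; inactive = the rest, any valid replicate at or below 250%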
# JMH597 growth rt: Vibrio harveyi growth inhibition, confirmation, counter-screen for AI-2 quorum sensing project, JMH597 strain, OD600 absorbance. 9 h; lacks LuxN and CqsS sensors. growth inhibition, % at 7.5 µM. AID 2726, 2010. 750 tested, 1% active. shares compounds with AI-2 QS mod;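 active = every replicate shows growth inhibition above 50%; inconclusive = at least half, but not all, replicates pass that cutoff; inactive = fewer than half of replicates pass it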
# BB721 lum counter: luminescence inhibition in constitutive-on V. harveyi, confirmation, counter-screen for LuxS inhibitor project, strain BB721, luminescence readout; inhibition, % at 7.5 µM; 750 tested, 95% active; shares compounds with AI-2 QS mod; AID 2727, 2010; Vibrio harveyi BB721 luminescence, 9 h;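 active = inhibition above about 80% in every replicate, not just on average, limit read from the data; inconclusive = at least half of replicates past the limit, but not all; inactive = fewer than half of replicates past the limit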
# BB721 growth rt: growth inhibition of V. harveyi BB721, confirmation, cytotoxicity control for AI-2 quorum sensing inhibitors, strain BB721, absorbance OD600; shares compounds with AI-2 QS mod; Vibrio harveyi BB721 growth, 9 h; growth inhibition, % at 7.5 µM; 750 tested, 3% active;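 active = every replicate shows growth inhibition above 50%; inconclusive = at least half but not all replicates above 50% inhibition; inactive = under half of replicates above 50% inhibition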
# JMH597 AI-2 mod: Vibrio harveyi AI-2 signaling luminescence modulation – JMH597 strain, confirmation. Vibrio harveyi JMH597 AI-2 quorum sensing luminescence, 9 h; luxN and CqsS knockout, AI-2 only. 750 tested, 97% active. inhibition, % at 7.5 µM. shares compounds with AI-2 QS mod;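 active = every replicate shows more than 75% inhibition of signal versus neutral control wells; inconclusive = half to three quarters of replicates exceed 75% inhibition; inactive = fewer than half of replicates exceed 75% inhibition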
# Hits are given with their value; – = inactive; ? = inconclusive; · = not tested or not shown. An excerpt weighted towards active compounds, which were near 4.8% of everything screened.
SMILES,HIF act,AI-2 QS mod,ALR H2O2 inh,Mot1-301 SUMO,JMH597 growth rt,BB721 lum counter,BB721 growth rt,JMH597 AI-2 mod
Clc1ccccc1OCCCOc1cccc2cccnc12,–,–,–,–,·,·,·,·
Cc1ncoc1C(=O)Nc1ccc(Oc2ccccc2)cc1,–,-96.3,–,–,–,98.8,–,99.2
N#Cc1nc(-c2ccc(F)cc2)oc1NCc1cccc2c1OCO2,–,?,–,–,–,89,–,93
CC(=O)NC1=C(N(C)C2CCS(=O)(=O)C2)C(=O)c2ccccc2C1=O (configuration not stated),–,–,–,–,·,·,·,·
c1ccc(CSc2nnc(-c3cccs3)o2)cc1,–,-90.0,–,–,–,97.1,–,98.1
Cc1ccc(S(=O)(=O)N2CCN(C(=O)CNC(=O)c3ccc(Br)o3)CC2)cc1,–,–,–,–,·,·,·,·
CCc1nnc(NC(=O)CSc2ccc(-c3ccccc3OC)nn2)s1,–,-87.0,–,–,–,98.1,–,98.5
Cn1c(N)c(C(=O)CSc2nn(-c3ccc(F)cc3)c(=S)s2)c(=O)n(C)c1=O,·,·,–,–,·,·,·,·
O=C(/C=C/c1ccco1)NCc1ccc(F)cc1,–,-85,–,–,–,94,–,96
Cc1ccsc1/C=N/Nc1ccc(C(=O)O)cc1,–,-91.2,·,–,–,98.1,65.1,98.5
CCOP(=O)(Nc1ccc2oc(=O)c3ccccc3c2c1)OCC,–,–,–,–,·,·,·,·
CCN(CC)S(=O)(=O)c1cc(C(=O)Nc2cc(C)on2)c(Cl)cc1Cl,–,–,–,–,·,·,·,·
CC(C)c1ccc(C(=O)NNC(=O)C2C3CCC(C3)C2C(=O)O)cc1 (configuration not stated),–,–,–,–,·,·,·,·
O=C(c1ccc2c(c1)OCCO2)C1CCN(C(=O)Nc2ccccc2F)CC1,–,–,–,–,·,·,·,·
COc1ccc(NC(=O)C2CSC(C)(C)N2C=O)cc1 (configuration not stated),–,-89,·,–,–,96,–,97
CN1CCN(S(=O)(=O)c2ccc3c(c2)oc(=O)n3C)CC1,–,–,·,–,·,·,·,·
CCCCCc1nnc(NC(=O)Cn2cnc3ccccc3c2=O)s1,–,-94,–,–,–,98,–,99
COc1ccccc1N1CCN(Cc2cc(=O)c(OCC#N)co2)CC1,–,–,–,–,·,·,·,·
O=C(C#Cc1ccccc1)NCc1ccccc1F,–,-85,–,–,–,94,–,95
Cn1c(NCc2cc(Br)ccc2O)nc2ccccc21,–,–,–,–,·,·,·,·
Cc1ccsc1/C=N/Nc1cccc(C(=O)O)c1,–,–,–,–,·,·,·,·
Cc1ccc2nc(NC(=O)COC(=O)c3ccco3)sc2c1,–,-91.6,–,–,–,97.6,–,98.5
O=C(Nc1cccc(Cl)c1)OCc1cnc(Cl)s1,–,?,–,–,–,92,–,92
Cc1cccc(/C(N)=N/OC(=O)c2cccc3ccccc23)c1,–,-84.8,–,–,–,97.5,?,97.7
Oc1ccc(Cl)cc1CNc1cnc2ccccc2c1,–,-97.0,–,–,–,99.5,–,99.6
SMILES,HIF act,AI-2 QS mod,ALR H2O2 inh,Mot1-301 SUMO,JMH597 growth rt,BB721 lum counter,BB721 growth rt,JMH597 AI-2 mod
CCCCc1nnc(NC(=O)Cn2cnc3ccccc3c2=O)s1,–,-95,–,·,–,99,–,99
CC(C)c1ccc(NC(=O)CSc2nc3ncccc3[nH]2)cc1,·,-83,–,–,–,93,–,95
COc1ccc(NC(=O)CCNS(=O)(=O)c2ccccc2F)cc1S(N)(=O)=O,–,–,–,–,·,·,·,·
CC(C)c1ccc(NC(=O)CCC(=O)NCc2ccco2)cc1,–,–,–,–,·,·,·,·
O=C(Nc1ccc(Oc2ccccc2)cc1)C1CC1,–,-87.2,–,–,–,98.5,58.7,96.4
Cc1ccc(NC(=O)CCC(=O)N/N=C/C=C/c2ccccc2)cc1,–,–,–,–,·,·,·,·
COCC(=O)N1CCC(Oc2ccc(C(=O)NC(C)c3nc(C)sc3C)cc2)CC1 (configuration not stated),–,–,–,–,·,·,·,·
CCN(Cc1nc2ccccc2c(=O)[nH]1)C(=O)COc1ccccc1-c1ccccc1,·,·,–,–,·,·,·,·
Cc1ccsc1/C=N/NC(=O)CNC(=O)c1ccccc1,–,?,–,–,–,93.1,–,94.9
COc1cccc(C(=O)NC(=S)Nc2ccc3c4c(cccc24)CC3)c1,–,–,–,–,·,·,·,·
Cc1ccc(SCc2nc(-c3cccnc3)no2)cc1,–,?,–,–,–,95.9,–,96.8
CCc1nnc(NC(=O)CSc2ccc(-c3ccc(F)cc3)nn2)s1,–,-93.1,–,–,–,89.8,–,93.1
Cc1ccc2nc(SCC(=O)Nc3ccc(F)c([N+](=O)[O-])c3)[nH]c2c1,–,–,·,–,·,·,·,·
COC(=O)N/N=C\c1ccc(OC/C=C/c2ccccc2)cc1,–,–,–,–,·,·,·,·
O=C(NNC(=O)c1ccccc1OCc1ccccc1Cl)c1csc(N2CCOCC2)n1,–,–,–,–,·,·,·,·
Cc1ccc(C(=O)NCC(c2ccc(F)cc2)N2CCOCC2)s1 (configuration not stated),·,·,–,–,·,·,·,·
c1ccc(SCc2cc(-c3ccccc3)no2)cc1,–,-91.6,–,–,–,98.6,–,98.9
Nc1cc(Oc2ccc(Cl)cc2Cl)nc(N)n1,–,-95,–,–,–,99,–,99
O=C(COC(=O)c1ccc(Br)o1)Nc1nc2ccccc2s1,–,?,–,–,–,93.5,–,95.3
Cc1ccc(C)c(S(=O)(=O)N2CCCCC2CCNC(=O)C(=O)NCc2ccco2)c1 (configuration not stated),–,–,–,–,·,·,·,·
O=c1c2ccccc2nc(SCc2ccc([N+](=O)[O-])cc2)n1-c1ccc(Cl)cc1,–,–,–,–,·,·,·,·
CCn1cc(C(=O)N(C)c2cc(C)ccc2OC)c2cc(OC)c(OC)cc2c1=O,–,–,–,–,·,·,·,·
Cc1ccc(/C=C/C(=O)Nc2cc(S(N)(=O)=O)ccc2O)cc1,–,–,–,–,·,·,·,·
Cc1c(O)ccc(C(=O)COc2ccccc2F)c1O,–,?,–,–,–,89,–,93
CCCCNC(=O)CCC(=O)NNc1nc2ccccc2c2nc(C)nn12,–,–,–,–,·,·,·,·
Cc1cc(C)cc(NC(=O)CN2C(=O)NC(C)(c3ccccc3)C2=O)c1 (configuration not stated),–,-83,–,–,–,86,–,92
